Screens: PubChem, National Center for Advancing Translational Sciences (NCATS)
Shown are actives, neighbours in structure and some others; about 17% of the full set was active somewhere.
TGFb SMAD3 inh: inhibitors of TGF-b signaling; HepG2 CAGA-GFP TGF-b/SMAD3 reporter, GFP fluorescence, 18 h; TGF-beta stimulated, 500 pg/mL final; Potency, µM (highest dose often 46.1 µM), actives largely listed as inhibitors; 1.2% of 410,000 active; AID 588855; note: nearly all actives have a fitted effect of over 65% in size
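Using HEPG2 CAGA-GFP reporter cells at 1000 cells/well, we pinned test compounds, stimulated with recombinant TGF-beta (500 pg/mL final) and measured total well GFP after 18 h.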
S2 tox: viability counter-screen for ATXN expression inhibitors | S2 cells (HEK-293 line with an ATXN2-luciferase reporter) viability, CellTiter-Fluor protease fluorescence, 24 h | Potency, µM (top dose mostly 56.7 µM), usual class: cytotoxic | 0.49% of 400,000 active; note: nearly all actives have a fitted effect of over 40% in size
ATXN2 expr inh: inhibitors of ATXN2 expression | HEK-293 ATXN2-luciferase reporter, luminescence, 24 h | AID 1745845 | 0.72% of 360,000 active | Potency, µM (doses to about 57 µM), hits mostly inhibitors; note: nearly all actives have a fitted effect of over 55% in size
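ATXN2-luciferase reporter cells (luciferase flanked by upstream and downstream ATXN2 gene portions) were treated 24 h at 37 °C with compounds at up to 57 uM. SteadyGlo luminescence gave expression; GF-AFC fluorescence gave viability.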
TDP1 cell noCPT: qHTS for Inhibitors of human tyrosyl-DNA phosphodiesterase 1 (TDP1): qHTS in cells in absence of CPT | DT40 Tdp1-/- hTDP1 cells, no CPT, ATP luminescence, 48 h | Potency, µM (highest dose often 46.2 µM), hits mostly inhibitors | 15% of 420,000 active; note: nearly all actives have a fitted effect of over 55% in size
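Seeded 400 DT40-hTDP1 cells/well (vehicle DMSO, no 20 nM CPT); pinned compounds; ≥48 hr at 37 °C; CellTiter-Glo luminescence as viability measure.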
HepG2 tox: counter-screen for TGF-b inhibitors: cytotoxicity in HepG2 cells. Potency, µM (series often up to 46.1 µM), most hits filed as cytotoxic. 0.76% of 410,000 active. HepG2 CAGA-GFP viability, ATP luminescence, 18 h
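CellTiter-Glo luminescence gave cytotoxicity after 18 hours at 37 degrees C. The cells were HepG2 CAGA-GFP in 1% FBS DMEM, stimulated with 500 pg/mL TGF-beta after compound addition. %Activity was normalised to no-cell wells (complete cell-killing) and DMSO (no toxicity), and curves were fitted and classified.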
DT40 TDP1 CPT: growth inhibition of DT40 Tdp1-/-;hTDP1 cells with camptothecin (screen for TDP1 inhibitors); 12% of 420,000 active; chicken DT40 Tdp1-/-;hTDP1 cells + 20 nM CPT, ATP luminescence, 48 h; Potency, µM (top dose mostly 46.2 µM), actives largely listed as inhibitors; note: nearly all actives have a fitted effect of over 55% in size
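Chicken DT40 Tdp1-/- cells stably complemented with human TDP1 were seeded at 400 cells/well in medium containing 20 nM camptothecin, exposed to pin-transferred compounds, and grown at 37 °C for at least 48 hr. Viability was read as ATP luminescence.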
Hits are given with their value; - = inactive; ? = inconclusive; . = no result shown. Calls come from the whole dose curve; as a rule, active = well fitted curve in the direction sought with a large enough effect; inconclusive = small, poorly fitted or top-dose-only effect, or another doubt; inactive = no such curve, though single readings can be large; an effect the other way counts as inactive or inconclusive.

SMILES	TGFb SMAD3 inh	S2 tox	ATXN2 expr inh	TDP1 cell noCPT	HepG2 tox	DT40 TDP1 CPT
C#CC(C)(CC)NC(=O)Cn1nnc(-c2ccc(OCc3ccccc3C)cc2)n1 (configuration not stated)	?	?	-	?	-	?
Cn1c(O)c(C2=NNC(c3ccc(Cl)cc3)C2)c(=O)n(C)c1=O (configuration not stated)	-	-	-	?	-	26µM
CN(c1ccc(OCC(=O)N2CCN(C/C=C/c3ccccc3)CC2)cc1)S(=O)(=O)c1cccs1	-	-	?	5.8µM	-	13µM
COC(=O)C1=C(c2cccc(OCc3ccccc3)c2)C[C@@H]2CC[C@H]1N2C(=O)NCc1cccc(C(F)(F)F)c1	-	-	-	16µM	-	21µM
Cc1ccc(C)c(N2CCN(c3nc4ccc(Cl)cc4n4cnnc34)CC2)c1	.	.	.	16µM	-	18µM
CN(C(=O)Oc1ccc(Cl)c2cccnc12)c1ccccc1	-	?	-	-	-	-
c1ccc(NC2=NCCCS2)cc1	-	-	-	-	-	-
N#Cc1c(Cl)cccc1Cl	.	.	.	-	.	-
CC(=O)C1(c2ccccc2)CCN(C(=O)C2CCC(=O)N(CCc3cccc(F)c3)C2)CC1 (configuration not stated)	-	-	-	23.1µM	-	-
C[N@+]12CCCC[C@@H]1CCC(=C(c1cccs1)c1cccs1)C2	.	.	.	18.8µM	.	26.6µM
CC12C=CC(=O)C=C1CCC1C2C(O)CC2(C)C1CCC2(C)O (configuration not stated)	-	-	-	-	-	-
O=C(O)C(Cc1cnc[nH]1)NS(=O)(=O)c1ccc(Cl)cc1 (configuration not stated)	-	-	-	-	-	-
Cc1ncc(CO)c2c1Oc1nc(-c3ccccc3Cl)nc(SCc3ccccc3F)c1C2	-	-	-	15µM	-	15µM
COC(=O)C1=C(c2ccc(OCc3ccccc3)cc2)C[C@@H]2CC[C@H]1N2C(=O)NCc1ccc(OC)cc1	-	-	-	6.5µM	-	7.3µM
CCOc1ccc(C2c3c(-c4ccccc4O)n[nH]c3C(=O)N2Cc2ccncc2)cc1 (configuration not stated)	?	?	-	5.2µM	-	7.3µM
CC(C)NCC(O)c1ccc(N)c(C#N)c1 (configuration not stated)	.	-	-	-	.	-
COc1cccc(C2CC3C(=O)C=CC2N3Cc2ccccc2)c1 (configuration not stated)	-	-	?	16.4µM	-	20.6µM
O=S1(=O)OCCC(c2ccccc2)N1Cc1ccccc1 (configuration not stated)	-	-	-	-	-	?
CS(=O)(=O)c1ccc(C2=C(CNC(=O)c3ccc([N+](=O)[O-])cc3)[C@H]3CC[C@@H](C2)N3CCOc2ccccc2)cc1	-	-	-	15µM	-	?
C/C=C(\CC)C(=O)NC(N)=O	.	-	.	-	.	-
COc1ccc(C2CC(=O)Oc3c2c(=O)oc2ccccc32)c(OC)c1OC (configuration not stated)	-	-	-	-	-	-
COC(=O)C1=C(c2ccc(F)cc2F)C[C@@H]2CC[C@H]1N2C(=O)N1CCC(C)CC1	-	?	-	10µM	-	16µM
COC(=O)C1=C(c2cccc(OCc3ccccc3)c2)C[C@@H]2CC[C@H]1N2C(=O)NCc1ccc(OC)cc1	-	?	-	16µM	-	12µM
O=C(O)[C@@H](O)[C@H](O)[C@H](O)[C@@H](O)C(=O)O (tested in a mixture with another compound)	.	-	.	-	.	?
COc1ccc2[nH]c(C)c(CCNCc3cn(C)c4ccccc34)c2c1	?	.	?	9.2µM	-	12µM
SMILES	TGFb SMAD3 inh	S2 tox	ATXN2 expr inh	TDP1 cell noCPT	HepG2 tox	DT40 TDP1 CPT
O=C1NC(=S)NC(=O)C1=Cc1ccc(OCC(=O)N2CCCC2)cc1	-	-	-	-	-	-
C/C(=C\c1csc(C)n1)[C@@H]1C[C@@H]2O[C@]2(C)CCC[C@H](C)[C@H](O)[C@@H](C)C(=O)C(C)(C)[C@@H](O)CC(=O)O1	.	.	.	0.0013µM	.	0.0012µM
CCC1=Nc2cc(C(=O)N3CCC4(CC3)OCCO4)ccc2Sc2ccccc21	-	?	-	?	-	?
CCN(CC)c1ccc(CNCCc2ccccc2F)cc1	-	?	-	16µM	-	?
CCCNC(=O)N1[C@H]2CC[C@@H]1C(C(=O)OC)=C(c1ccc(OC(F)(F)F)cc1)C2	-	-	-	15µM	-	?
C[C@]12COC(=O)C[C@@H]1CC[C@@H]1[C@H]2CC[C@@]2(C)[C@H]1CC[C@]2(C)O	.	.	-	.	.	.
CC(C)NC(=O)N1CC[C@@]2(CCCNC2)C1	.	.	.	-	.	-
Cc1ccc(-n2c(/C=C/c3ccccc3)nc3ccccc3c2=O)cc1C	-	.	.	23.1µM	-	16.4µM
C/C(=N\N1CCCCCC1)c1c(O)n(-c2ccc(C)cc2)c(=O)[nH]c1=O	-	-	-	-	-	-
COc1cccc(-c2nn(Cc3ccccc3)cc2C(=O)O)c1	-	-	-	-	-	-
COc1cccc(NC(=O)N2CCc3nc(Nc4ccc(C(C)C)cc4)ncc3C2)c1	?	?	-	?	-	26µM
CCN1CCN(C(=O)COc2ccc3oc4c(c3c2)CCCC4)CC1	-	?	.	21µM	-	?
Cc1ccc(C[n+]2c(-c3ccc(C)cc3)cc(-c3ccc(C)cc3)cc2-c2ccc(C)cc2)cc1	?	.	?	0.58µM	-	0.92µM
COC(=O)c1cn(C(=O)c2cccc3ccccc23)c2ccccc12	-	?	.	9.2µM	-	8.2µM
CC1=Nc2ccccc2/C1=C/c1c(O)[nH]c(=O)[nH]c1=O	-	-	-	-	-	-
COC(=O)C1=C(c2ccc(F)cc2F)C[C@@H]2CC[C@H]1N2C(=O)NCc1ccc(C(F)(F)F)cc1	?	-	-	21µM	-	?
COc1ccc(C(c2nnnn2C2CCCC2)N2CCC3(CC2)C(=O)NCN3c2ccccc2)cc1 (configuration not stated)	?	?	-	?	-	?
